# Activity calls are given as the source filed them. Unless noted, no rule for the calls is given here.
# Assays:
# [1] = compound effects on lung adenocarcinoma cell viability – A549, calcein-AM fluorescence, 48 h, basal, profiling panel (AID 1162); conditions: higher = more signal; also: test concentration not given here
# [2] = compound effects on differentiated 3T3-L1 adipocyte viability – cell-based, 3T3-L1 adipocytes, calcein-AM fluorescence, 48 h, basal, profiling panel (AID 1163); conditions: 3T3-L1 adipocytes viability, higher = more signal; also: test concentration not given here
# [3] = compound effects on hepatocellular carcinoma cell viability – HepG2, calcein-AM fluorescence, 48 h, basal, profiling panel (AID 1164); conditions: higher = more signal; also: test concentration not given here
# [4] = compound effects on multiple myeloma cell viability – MM1S, calcein-AM fluorescence, 48 h, basal, profiling panel (AID 1165); conditions: higher = more signal; also: test concentration not given here
# [5] = calcein-AM signal in unstimulated myeloma cells – cell-based, calcein-AM fluorescence, 48 h, PK04 Diversity Set, profiling panel (AID 1166); conditions: RPMI8226 myeloma viability, higher = more signal;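 also: cells grown under basal conditions without added stimulus; test concentration not given here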
# [6] = JC-1 mitochondrial signal, unstimulated HepG2 cells – cell-based, JC-1 fluorescence, 24 h, 100 nL compound, profiling panel (AID 1167); conditions: HepG2 mitochondrial potential, higher = more signal; also: test concentration not given here
# [7] = JC-1 mitochondrial signal, unstimulated adipocytes – cell-based, JC-1 fluorescence, 3T3-L1 adipocytes, 24 h, 100 nL compound, profiling panel (AID 1168); conditions: JC-1 mitochondrial fluorescence, higher = more signal, called active from +8 up or from −8 down; also: test concentration not given here
# [8] = JC-1 mitochondrial signal, unstimulated myeloma cells – cell-based, JC-1 fluorescence, RPMI8226, 24 h, 100 nL compound, profiling panel (AID 1169); conditions: JC-1 mitochondrial potential fluorescence, higher = more signal; also: test concentration not given here
# [9] = JC-1 mitochondrial signal, unstimulated MM1S myeloma – cell-based, JC-1 fluorescence, 24 h, 100 nL compound, profiling panel (AID 1170); conditions: MM1S mitochondrial potential, higher = more signal; also: test concentration not given here
# [10] = resazurin metabolic signal in A549 cells – cell-based, resazurin fluorescence, 24 h, PK04 Diversity Set, profiling panel (AID 1171); conditions: A549 viability, higher = more signal, called active from +8 up or from −8 down; also: test concentration not given here
# [11] = resazurin metabolic signal in HepG2 cells – cell-based, resazurin fluorescence, 24 h, PK04 Diversity Set, profiling panel (AID 1172); conditions: HepG2 viability, higher = more signal; also: test concentration not given here
# [12] = budding yeast growth changes without added modifier – OD600, strain BY4716, 24 h, basal condition, primary screen (AID 1173); conditions: S. cerevisiae BY4716 growth, OD600, 24 h; higher = more signal, called active from +8 up or from −8 down
# [13] = viability profiling in MM1S myeloma cells – cell-based, resazurin fluorescence, basal, 24 h, PK04 Diversity Set, profiling panel (AID 1174); conditions: higher = more signal, called active from +8 up or from −8 down; also: test concentration not given here
# [14] = biological target: Dihydroorotate dehydrogenase (quinone), mitochondrial (Plasmodium falciparum (isolate 3D7)) (UniProt Q08210); experiment: inhibition of P. falciparum DHODH – biochemical, C-terminal His tag, absorbance 600 nm, primary screen (AID 1175); conditions: PfDHODH enzyme, DCIP absorbance 600 nm; higher = more signal, called active from +8 up or from −8 down;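 also: recombinant parasite enzyme with a five histidine tag at its C terminus; test concentration not given here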
# Sequence of Dihydroorotate dehydrogenase (quinone), mitochondrial (Plasmodium falciparum (isolate 3D7)) (Q08210 whole entry, looked up): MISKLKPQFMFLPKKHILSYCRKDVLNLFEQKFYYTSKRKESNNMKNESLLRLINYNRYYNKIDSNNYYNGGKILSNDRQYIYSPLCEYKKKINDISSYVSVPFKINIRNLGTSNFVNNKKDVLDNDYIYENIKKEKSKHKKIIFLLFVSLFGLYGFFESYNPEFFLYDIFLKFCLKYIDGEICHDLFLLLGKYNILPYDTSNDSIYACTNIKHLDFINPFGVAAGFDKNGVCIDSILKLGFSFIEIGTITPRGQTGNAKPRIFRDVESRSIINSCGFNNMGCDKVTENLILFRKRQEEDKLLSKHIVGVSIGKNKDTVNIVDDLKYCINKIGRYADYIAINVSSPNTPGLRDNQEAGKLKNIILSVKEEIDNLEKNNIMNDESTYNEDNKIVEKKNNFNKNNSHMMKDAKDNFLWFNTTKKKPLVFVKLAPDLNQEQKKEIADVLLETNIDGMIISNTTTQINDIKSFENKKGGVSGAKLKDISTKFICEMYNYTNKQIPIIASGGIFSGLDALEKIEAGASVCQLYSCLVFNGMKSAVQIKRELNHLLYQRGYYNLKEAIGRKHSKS
# [15] = inhibition of PAO1 biofilm formation – strain PAO1, LB-PBS medium, absorbance 600 nm, primary screen (AID 1176); also: test concentration not given here; conditions: P. aeruginosa PAO1 growth/biofilm, A600, 12 h; higher = more signal
# [16] = growth modulation of vineyard yeast isolate – strain RM11-1a, OD600, basal, 24 h, primary screen (AID 1177);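 also: cultures grown under basal conditions with no added stressor; test concentration not given here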; conditions: S. cerevisiae RM11-1a growth, OD600, 24 h; higher = more signal, called active from +8 up or from −8 down
# [17] = growth of efflux-deficient E. coli DRC39 – strain DRC39, OD650, 24 h, E. coli filamentation inducers, primary screen (AID 1178);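 also: growth measured as culture turbidity by optical density at 650 nm; test concentration not given here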; conditions: E. coli DRC39 acrAB, higher = more signal, called active from +8 up or from −8 down
# [18] = growth of efflux-deficient E. coli DRC39 – strain DRC39, OD650, 48 h, E. coli filamentation inducers, primary screen (AID 1179);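 also: screen aims at cell division blockers that make cells filament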; conditions: E. coli DRC39 delta-acrAB growth, higher = more signal, called active from +8 up or from −8 down
# [19] = viability profiling in RPMI8226 myeloma cells – cell-based, resazurin fluorescence, basal, 24 h, PK04 Diversity Set, profiling panel (AID 1180); conditions: higher = more signal;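 also: RPMI8826 multiple myeloma cell line at 5000 cells per well; test concentration not given here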
# [20] = biological target: E3 ubiquitin-protein ligase XIAP (Homo sapiens) (UniProt P98170); experiment: small molecules binding XIAP protein – biophysical, small-molecule microarray, fluorescence 635 nm, primary screen (AID 1181); conditions: higher = more signal;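 also: score merges 667 nm emission and signal to noise over triplicate slides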
# Sequence of E3 ubiquitin-protein ligase XIAP (Homo sapiens) (P98170 whole entry, looked up): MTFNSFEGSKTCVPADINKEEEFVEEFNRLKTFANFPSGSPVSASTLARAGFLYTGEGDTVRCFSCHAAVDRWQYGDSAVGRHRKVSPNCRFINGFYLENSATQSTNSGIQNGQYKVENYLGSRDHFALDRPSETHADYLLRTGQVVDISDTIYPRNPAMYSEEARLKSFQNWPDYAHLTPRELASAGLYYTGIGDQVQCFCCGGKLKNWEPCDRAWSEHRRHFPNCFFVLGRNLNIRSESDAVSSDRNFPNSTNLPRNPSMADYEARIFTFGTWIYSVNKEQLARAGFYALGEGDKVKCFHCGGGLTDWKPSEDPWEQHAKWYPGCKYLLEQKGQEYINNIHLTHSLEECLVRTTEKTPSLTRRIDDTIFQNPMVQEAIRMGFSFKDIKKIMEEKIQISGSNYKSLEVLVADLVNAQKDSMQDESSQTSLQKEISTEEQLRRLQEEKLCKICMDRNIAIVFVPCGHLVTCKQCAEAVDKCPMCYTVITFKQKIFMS
SMILES,z-score [1],z-score [2],z-score [3],z-score [4],z-score [5],z-score [6],z-score [7],z-score [8],z-score [9],z-score [10],z-score [11],z-score [12],z-score [13],composite z-score [14],z-score [15],z-score [16],z-score [17],z-score [18],z-score [19],composite z-score [20]
Cn1cccc1C(O)C1C=CC2C(=O)N(c3ccccc3)C(=O)C2N1Nc1ccccc1 (stereo not given),-0.514,-1.86,0.316,-0.615,-0.244,-1.3,-0.96 (inactive),-0.509,-1.32,-0.386 (inactive),-0.194,0.917 (inactive),-0.251 (inactive),0.0729 (inactive),0.571 (inactive),-0.529 (inactive),0.312 (inactive),0.881 (inactive),0.0611,-0.0773
CCOC(=O)C[C@H]1[C@H](OC(=O)c2cc3ccccc3oc2=O)[C@@H](NC(=O)c2ccccc2)c2cc(OCCCO)ccc2N1C(=O)c1ccccc1,0.102,1.36,-0.521,-0.836,-2.3,1.23,0.434 (inactive),-0.954,0.185,-0.238 (inactive),-1.3,-1.89 (inactive),0.741 (inactive),-3.31 (inactive),-1.02 (inactive),-0.0038 (inactive),-0.397 (inactive),-0.869 (inactive),-0.171,-0.0559
CCOC(=O)C[C@H]1[C@H](OC(=O)Cc2ccc3c(c2)OCO3)[C@@H](NC(=O)C2CCCCC2)c2cc(OCCCO)ccc2N1C(=O)c1ccccc1,1.99,-0.193,-0.0568,0.567,-0.354,1.69,0.247 (inactive),0.0348,0.137,0.745 (inactive),-0.215,0.149 (inactive),0.327 (inactive),0.108 (inactive),0.407 (inactive),0.0834 (inactive),1.39 (inactive),1.37 (inactive),0.3,-0.173
CC(C)NC(=O)[C@@]1(c2ccc([N+](=O)[O-])cc2)CC(=O)N(C2CCCCC2)[C@@H]1c1ccc(CO)cc1,-0.68,-0.773,-0.297,-0.0629,-0.402,1.46,1.4 (inactive),0.172,-0.123,1.38 (inactive),1.2,0.178 (inactive),1.16 (inactive),1 (inactive),-0.0249 (inactive),0.852 (inactive),0.389 (inactive),1.29 (inactive),0.367,0.112
CCCCC(CC)C(O)C1C=CC2C(=O)N(c3ccccc3)C(=O)C2N1Nc1ccccc1F (stereo not given),0.389,-0.21,-0.553,0.566,0.203,-0.639,-0.511 (inactive),0.51,-0.775,0.653 (inactive),0.518,0.814 (inactive),0.888 (inactive),0.301 (inactive),0.657 (inactive),0.732 (inactive),0.207 (inactive),0.644 (inactive),0.767,0.0727
CCOC(=O)C=Cc1cccc(C)c1O,-0.877,0.407,-0.833,-0.536,-0.731,-0.768,-0.0308 (inactive),-0.642,-1.16,-0.871 (inactive),-0.156,-10.7 (active),-0.753 (inactive),-0.892 (inactive),0.0236 (inactive),-4.67 (inactive),0.0457 (inactive),-0.944 (inactive),-0.529,0.0533
CC#CCO[Si](C#Cc1ccccc1)(C(C)C)C(C)C,-0.511,-0.458,-0.175,-0.806,-1.83,-1.51,-0.628 (inactive),-0.845,-1.3,-0.537 (inactive),-0.112,-15.6 (active),-0.632 (inactive),0.108 (inactive),0.219 (inactive),0.201 (inactive),-0.244 (inactive),-0.032 (inactive),-0.67,-0.127
COc1ccc(CCNC(=O)[C@@H]2c3ccccc3C(=O)N(C3CCCCC3)[C@H]2c2ccc(CO)cc2)cc1,1.19,1.1,0.383,0.05,-0.746,1.83,-0.053 (inactive),-0.726,0.337,0.332 (inactive),-0.0966,0.162 (inactive),-0.298 (inactive),0.77 (inactive),1.32 (inactive),0.726 (inactive),-0.712 (inactive),-1.39 (inactive),0.978,-0.0349
COc1cc(NN2C(C(O)c3ccc(N(C)C)cc3)C=CC3C(=O)N(c4ccccc4)C(=O)C32)cc(OC)c1OC (stereo not given),-0.0098,0.808,0.181,-0.0191,-0.889,-0.112,-0.783 (inactive),0.134,-0.0117,-0.815 (inactive),-1.16,0.744 (inactive),-0.581 (inactive),-1.1 (inactive),0.794 (inactive),-0.591 (inactive),-0.0722 (inactive),-1.45 (inactive),-1.46,0.38

# Reference: PubChem BioAssay
